# Bioassay records (PubChem)
# Pf apPOL inh: Pf-apPOL DNA polymerase inhibition. Recombinant Pf-apPOL, molecular beacon fluorescence, 1.5 h. inhibition, % at 10 µM. 0.25% of 210,000 active. AID 1794808
# mHTT CaM bind: mHTT-calmodulin interaction abrogation | P42858 | AlphaScreen His-mHTT/GST-CaM binding, luminescence | inhibition, % at 15 µM | 3.6% of 190,000 active | AID 1671202;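 note: 0% = both proteins with DMSO and 100% = one protein alone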
# An asterisk follows results filed as active; nt = not tested or not shown; ! = not active in a repeat. Only some compounds are listed: those with a hit (about 3.5% of all), similar ones and a draw of the others. Cut-off read from the data, not from the text of the source: active = inhibition above about 50%; inactive = the rest.
SMILES,Pf apPOL inh,mHTT CaM bind
Cc1cc2ccccc2n1CCNC(=O)C(C)(C)Oc1ccc(Cl)cc1,-1.6,60.0*
O=C(Nc1nc(-c2ccc(Cl)cc2)cs1)c1cncc(Br)c1,0.0,53.4*
COc1ccc(NC(=O)CSc2nccn2C)cc1,4.5,-2.5
COc1cc(/C=C(\C#N)c2nc3ccccc3[nH]2)cc(OC)c1OC,-2.6,8.0
CC(=O)c1ccc(NS(=O)(=O)c2cccc(C(=O)Nc3ccccc3)c2)cc1,2.4,-0.6
O=C(NCc1ccc(F)cc1)C(=O)NCC(O)(c1ccccc1)C(F)(F)F (centres undefined),-11.5,-11.7
COCC(=O)Nc1cnc(-c2cccnc2)nc1,-2.9,0.2
CCC1CCCCN1S(=O)(=O)c1cc(Br)cc2c1N(C(C)=O)C(C)C2 (centres undefined),-3.3,20.0
Cc1cccc(-c2nc(-c3ccc(-c4csc(C)n4)cc3)no2)c1,0.7,-9.0
Cc1cc(OCCCCn2ccnc2)cc(C(C)C)c1,-12.0,19.2
COCCNC(=O)C1(C)CCC(=O)N1c1cc(Cl)c(OC)cc1OC (centres undefined),3.5,-2.9
Cc1cccc(NC(=O)COc2c(C)cc(Cl)cc2Cl)n1,58.3*,-8.3
CC1(C)CC(=O)C2=C(C1)N=C1c3ccccc3C(=O)C1C2c1cc([N+](=O)[O-])ccc1O (centres undefined),-5.8,53.0*
CCC1CCCCN1C/C=C/c1ccc(N(C)C)cc1 (centres undefined),-7.1,67.5*
COc1ccc2c(c1)-c1cc(Cl)ccc1S(=O)(=O)N2C(C)=O,-2.1,87.0*
CCCCNC(=O)C1CC(=O)N(CCc2c[nH]c3ccc(Cl)cc23)C1 (centres undefined),-4.3,3.5
CCCN1CCC(=O)N([C@H](COc2ccccc2)c2ccccc2)CC1,-9.3,22.1
Cc1ccc(-c2cc(C(=O)N3CCN(c4ccccn4)CC3)c(C)[nH]2)cc1C,-8.0,97.8*
CCC1CCCCN1C(=O)CCc1ccccc1 (centres undefined),-0.6,-3.2
Cc1n[nH]c(C)c1NC(=O)c1ccc(Cl)cc1,-1.4,-1.8
COCCN1COc2ccc3c(=O)c(Oc4cccc(OC)c4)c(C(F)(F)F)oc3c2C1,2.9,3.8
O=S(=O)(c1ccc(C2Nc3c(Cl)cc(Cl)cc3C3C=CCC32)cc1)N1CCOCC1 (centres undefined),-5.1,26.0
COc1cccc(CNC(=O)N2CCC3(CC2)Nc2cc(F)ccc2-n2cccc23)c1,3.4,43.6
COCCn1cc2c3c(cccc31)CN(C(=O)NCc1ccccc1)CC2,-1.4,6.0
Cc1ccc(C(=O)N2C(C(=O)O)CSC2c2ccccc2Cl)cc1[N+](=O)[O-] (centres undefined),-2.1,13.0
SMILES,Pf apPOL inh,mHTT CaM bind
Cc1ccc(C(=O)N2CCN(S(=O)(=O)c3ccc(C)cc3)C2c2ccc(N(C)C)cc2)cc1 (centres undefined),1.4,50.0*
O=C(c1ccccn1)N1CC(c2nc(-c3cccc(Cl)c3)no2)C1,-8.2,-7.1
O=C1C(=O)N(CN2CCCCCC2)c2ccccc21,-3.5,77.0*
COc1ccc(C2CC(=O)C3=C(C2)Nc2ccccc2NC3c2ccccc2Br)cc1 (centres undefined),-7.0,12.0
CCc1onc(C)c1C1CCCN1Cc1ccc(OCC(N)=O)c(OC)c1 (centres undefined),0.3,-2.5
O=C(Nc1cc([N+](=O)[O-])ccc1C(=O)Nc1cccnc1)c1ccccc1,-1.1,4.0
Cc1ccc(OCCNC(=O)Nc2sc(NS(=O)(=O)c3ccc(C)cc3)nc2C)cc1,-6.5,44.0
CN(C)c1ccc(C(=O)Nc2nnc(-c3ccc(Br)cc3)o2)cc1,-30.5,60.4*
Cc1ccc(C)c(NC(=O)c2c(O)c3cccc4c3n(c2=O)CC4)c1,-2.3,4.0
CCC(=O)NC(c1ccc(Cl)cc1)c1ccc2cccnc2c1O (centres undefined),-3.1,100.0*
C=CCN1C(=O)C2C(C1=O)C1(Br)c3ccccc3C2(Br)c2ccccc21 (centres undefined),-3.5,-3.0
CCn1c(N2CCC(C(=O)NCc3ccco3)CC2)cc(=O)n(C)c1=O,-4.0,51.6*
O=C(Nc1ccccc1)N1CCn2cccc2C1Cc1ccccc1 (centres undefined),-8.7,28.3
N#CCC(=O)c1ccc([N+](=O)[O-])cc1,5.5,98.5*
O=C(O)c1n[nH]c2c1CCC2,-1.3,-8.0
O=C1S/C(=C\c2ccccc2Cl)C(=O)N1c1ccc(O)cc1,-5.0,74.0*
COc1ccccc1CNC(=O)C1c2cc(OC)c(OC)cc2C(=O)N(C)C1c1cccnc1 (centres undefined),-4.3,-3.0
O=C(COc1ccccc1[N+](=O)[O-])Nc1nnc(Cc2ccc(Cl)cc2)s1,-6.6,-1.5
CC(=O)NC(c1ccc(Cl)cc1Cl)c1ccc2cccnc2c1O (centres undefined),1.8,100.0*
CC1(C)CC(=O)C2=C(C1)N=C1c3ccccc3C(=O)C1C2c1ccc(O)c(O)c1 (centres undefined),11.7,48.0
